Compounds without any hit were thinned out: in the full panel of roughly 83,000, 20% have a hit.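 48-hour exposure, single concentration, 96-well plates; percent growth endpoint where 0 means no net growth. Active: below 10.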 The source made the active and inactive calls.

For the assay, the system named is 786-0 renal. Nature of the assay: NCI-60 one-dose screen, 48 h (100 = growth as untreated, 0 = no growth, -100 = all killed). The settings on record: 10 µM unless noted.
As for `Cc1nn(-c2ccc(Cl)cc2)c(C)c1N=Nc1ccc2oc(=O)ccc2c1`, the growth was 78.8% (inactive).

In the case of `O=C(NCCNc1cc(-c2cn(-c3ccccc3)nc2-c2cccc(O)c2)ccn1)Nc1ccc(Cl)c(C(F)(F)F)c1`, the growth is 64.6% (inactive).

For the compound `CN(c1ccc(Br)cc1)S(=O)(=O)c1ccc(-c2cnc(C3CC3)o2)cc1`, the growth was 52.9% (inactive).

As for `CC(C)C[C@H]1C(=O)O[C@H](C(C)C)C(=O)N(C)[C@@H](C(C)C)C(=O)O[C@H](C(C)C)C(=O)N(C)[C@@H](C(C)C)C(=O)O[C@H](C(C)C)C(=O)N1C`, the growth was 23.3% (inactive).

Take `CCCC(=O)NC(c1cccnc1)c1cc(Cl)c2cccnc2c1O` (stereo unspecified): the growth is 50.9% (inactive).

`Nc1nc(-c2cccc([N+](=O)[O-])c2)c(N=Nc2ccccc2[N+](=O)[O-])s1`: the growth is -66.4% (active).

For `C/C(=N\NC(=O)CSc1nc2sc3c(c2c(=O)n1-c1ccccc1)CCC(C)C3)c1ccc(Cl)cc1` (stereo unspecified), the growth is 7.93% (active).

For the compound `C#C[C@]1(O)CC[C@H]2[C@@H]3CC=C4c5sc(Nc6nc(C)cc(OC)n6)nc5CC[C@]4(C)[C@H]3CC[C@@]21C`, the growth was -4.27% (active).

`CN1CCN(c2ccc(NC(=O)Nc3ccc4c(ccn4-c4cccc(C(N)=O)n4)c3)cc2C(F)(F)F)CC1`: the growth is 6.16% (active).

As for `COc1ccc(NS(=O)(=O)c2ccc(-c3cnc(C4CC4)o3)cc2)cc1Cl`, the growth was 46.7% (inactive).

Take `CC1OC(O[C@@H]2C(O)C(CO)OC(O[C@H]3COC(O[C@H]4CC[C@]5(C)[C@H]6CC[C@]78OC[C@@]9(CC[C@](C)(C=O)C[C@H]97)[C@H](O)C[C@@]8(C)[C@]6(C)CC[C@H]5C4(C)C)[C@@H](OC4OC(CO)[C@@H](O)[C@@H](O)[C@@H]4O)[C@@H]3O)[C@H]2OC2OC[C@@H](O)[C@@H](O)[C@@H]2O)[C@@H](O)[C@@H](O)[C@H]1O` (stereo partly specified): the growth was -53% (active).

Values taken from PubChem BioAssay (NCI).
